Inhibition data for seven compounds are collected here from ChEMBL document CHEMBL1961873, “Compounds: GSK PKIS; Assays: Nanosyn kinase panel” (2012).

In test [1] the target is CDK3/Cyclin E (Homo sapiens) (UniProt P24864+Q00526). The following applies: at 1 µM.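 Further: each figure is a mean percent inhibition of the CDK3/cyclin E complex.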
In test [2] the target is Cyclin-dependent kinase 4 (Homo sapiens) (UniProt P11802). The settings on record: at 0.1 µM.
Test [3] shares this target. The following applies: at 1 µM.
The target in test [4] is Cyclin-dependent kinase 5 (Homo sapiens) (UniProt Q00535). The following applies: at 0.1 µM.
Sequence of Cyclin-dependent kinase 5 (Homo sapiens) (Q00535 whole entry, looked up): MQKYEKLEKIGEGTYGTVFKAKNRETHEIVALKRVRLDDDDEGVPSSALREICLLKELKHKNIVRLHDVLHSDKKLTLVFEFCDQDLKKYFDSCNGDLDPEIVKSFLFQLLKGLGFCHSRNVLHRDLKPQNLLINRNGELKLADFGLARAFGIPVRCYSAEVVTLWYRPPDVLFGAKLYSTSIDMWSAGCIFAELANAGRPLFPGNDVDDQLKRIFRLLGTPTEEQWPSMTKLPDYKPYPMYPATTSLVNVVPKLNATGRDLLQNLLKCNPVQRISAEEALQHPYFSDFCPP
The target is the same in test [5]. The settings on record: at 1 µM.
Test [6] addresses Cyclin-dependent kinase 6 (Homo sapiens) (UniProt Q00534). The following applies: at 0.1 µM.
Test [7] has the same target. The following applies: at 1 µM.
Test [8] addresses Dual specificity protein kinase CLK2 (Homo sapiens) (UniProt P49760). The following applies: at 0.1 µM.
For test [9] the target is unchanged. The following applies: at 1 µM.
Test [10] deals with Dual specificity protein kinase CLK3 (Homo sapiens) (UniProt P49761). The following applies: at 0.1 µM.
Sequence of Dual specificity protein kinase CLK3 (Homo sapiens) (P49761 whole entry, looked up): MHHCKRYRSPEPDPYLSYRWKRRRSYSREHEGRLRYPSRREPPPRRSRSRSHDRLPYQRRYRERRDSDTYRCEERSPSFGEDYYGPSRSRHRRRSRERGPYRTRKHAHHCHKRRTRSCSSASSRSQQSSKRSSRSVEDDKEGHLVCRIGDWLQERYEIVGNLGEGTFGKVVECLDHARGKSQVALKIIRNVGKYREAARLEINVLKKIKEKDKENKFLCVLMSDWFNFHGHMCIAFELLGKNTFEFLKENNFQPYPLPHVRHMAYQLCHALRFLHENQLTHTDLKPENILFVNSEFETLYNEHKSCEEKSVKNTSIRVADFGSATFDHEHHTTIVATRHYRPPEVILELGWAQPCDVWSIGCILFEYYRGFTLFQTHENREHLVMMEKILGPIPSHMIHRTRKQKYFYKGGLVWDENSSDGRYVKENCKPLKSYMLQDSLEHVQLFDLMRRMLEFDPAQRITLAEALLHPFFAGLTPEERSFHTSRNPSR
For test [11] the target is unchanged. The following applies: at 1 µM.
The target of test [12] is Dual specificity tyrosine-phosphorylation-regulated kinase 1A (Homo sapiens) (UniProt Q13627). The settings on record: at 0.1 µM.
For test [13] the target is unchanged. The settings on record: at 1 µM.
The target of test [14] is Dual specificity tyrosine-phosphorylation-regulated kinase 1B (Homo sapiens) (UniProt Q9Y463). The following applies: at 0.1 µM.
Sequence of Dual specificity tyrosine-phosphorylation-regulated kinase 1B (Homo sapiens) (Q9Y463 whole entry, looked up): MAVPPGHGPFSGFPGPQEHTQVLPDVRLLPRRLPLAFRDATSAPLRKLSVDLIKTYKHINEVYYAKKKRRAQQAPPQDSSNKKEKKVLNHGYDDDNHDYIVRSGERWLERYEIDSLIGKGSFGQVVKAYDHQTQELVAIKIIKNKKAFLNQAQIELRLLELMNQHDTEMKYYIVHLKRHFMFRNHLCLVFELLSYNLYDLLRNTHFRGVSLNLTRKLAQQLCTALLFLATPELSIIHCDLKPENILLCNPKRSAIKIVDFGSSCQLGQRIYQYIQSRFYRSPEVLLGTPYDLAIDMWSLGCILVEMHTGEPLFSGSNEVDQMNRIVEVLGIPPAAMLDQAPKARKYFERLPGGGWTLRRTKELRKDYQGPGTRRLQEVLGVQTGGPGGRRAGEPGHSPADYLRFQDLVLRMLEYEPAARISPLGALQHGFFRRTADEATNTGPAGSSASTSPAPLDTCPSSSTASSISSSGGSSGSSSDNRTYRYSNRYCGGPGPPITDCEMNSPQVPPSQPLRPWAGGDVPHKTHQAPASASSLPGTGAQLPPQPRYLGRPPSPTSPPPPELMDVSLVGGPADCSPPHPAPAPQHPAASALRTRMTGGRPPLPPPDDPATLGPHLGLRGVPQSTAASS
Test [15] has the same target. The settings on record: at 1 µM.
Test [16] has as its target T1, Dual specificity tyrosine-phosphorylation-regulated kinase 2 (Homo sapiens) (UniProt Q92630).
T1 sequence (whole entry): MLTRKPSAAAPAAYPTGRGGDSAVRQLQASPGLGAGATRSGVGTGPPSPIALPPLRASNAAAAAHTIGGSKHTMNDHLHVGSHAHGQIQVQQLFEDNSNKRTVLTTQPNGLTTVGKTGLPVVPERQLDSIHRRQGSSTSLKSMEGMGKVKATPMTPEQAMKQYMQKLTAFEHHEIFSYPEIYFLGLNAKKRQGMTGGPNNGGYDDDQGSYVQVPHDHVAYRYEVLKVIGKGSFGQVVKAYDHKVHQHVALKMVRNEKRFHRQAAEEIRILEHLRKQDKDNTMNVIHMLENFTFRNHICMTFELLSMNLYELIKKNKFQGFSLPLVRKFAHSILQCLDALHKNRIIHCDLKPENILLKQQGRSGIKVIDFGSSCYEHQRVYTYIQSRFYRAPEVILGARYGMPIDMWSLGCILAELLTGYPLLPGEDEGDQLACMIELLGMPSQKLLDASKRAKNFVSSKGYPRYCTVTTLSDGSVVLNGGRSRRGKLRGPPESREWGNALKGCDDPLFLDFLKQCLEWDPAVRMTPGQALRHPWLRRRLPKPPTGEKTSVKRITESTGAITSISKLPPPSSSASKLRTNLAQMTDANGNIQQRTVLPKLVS
The following applies: at 0.1 µM.

For test [17], the target named is T1, Dual specificity tyrosine-phosphorylation-regulated kinase 2 (Homo sapiens). The settings on record: at 1 µM.
Test [18] has as its target Glycogen synthase kinase-3 alpha (Homo sapiens) (UniProt P49840). The settings on record: at 0.1 µM.
Test [19] has the same target. The following applies: at 1 µM.
The target of test [20] is Glycogen synthase kinase-3 beta (Homo sapiens) (UniProt P49841). The following applies: at 0.1 µM.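 Further: values are mean percent inhibition of GSK3B activity, from the GSK Published Kinase Inhibitor Set (PKIS) screening dataset.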
Sequence of Glycogen synthase kinase-3 beta (Homo sapiens) (P49841 whole entry, looked up): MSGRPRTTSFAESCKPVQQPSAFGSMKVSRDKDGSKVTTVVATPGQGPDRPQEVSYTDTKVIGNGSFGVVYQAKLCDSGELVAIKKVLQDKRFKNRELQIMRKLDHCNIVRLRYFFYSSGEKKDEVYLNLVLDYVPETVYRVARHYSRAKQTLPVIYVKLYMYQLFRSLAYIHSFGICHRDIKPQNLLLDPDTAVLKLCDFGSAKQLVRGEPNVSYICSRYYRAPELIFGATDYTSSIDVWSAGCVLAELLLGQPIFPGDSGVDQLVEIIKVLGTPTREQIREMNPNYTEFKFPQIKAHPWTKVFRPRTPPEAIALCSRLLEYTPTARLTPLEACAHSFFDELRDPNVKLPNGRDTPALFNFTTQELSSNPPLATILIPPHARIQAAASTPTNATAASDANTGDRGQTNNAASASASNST

Sequence of Dual specificity protein kinase CLK2 (Homo sapiens) (P49760 whole entry, looked up): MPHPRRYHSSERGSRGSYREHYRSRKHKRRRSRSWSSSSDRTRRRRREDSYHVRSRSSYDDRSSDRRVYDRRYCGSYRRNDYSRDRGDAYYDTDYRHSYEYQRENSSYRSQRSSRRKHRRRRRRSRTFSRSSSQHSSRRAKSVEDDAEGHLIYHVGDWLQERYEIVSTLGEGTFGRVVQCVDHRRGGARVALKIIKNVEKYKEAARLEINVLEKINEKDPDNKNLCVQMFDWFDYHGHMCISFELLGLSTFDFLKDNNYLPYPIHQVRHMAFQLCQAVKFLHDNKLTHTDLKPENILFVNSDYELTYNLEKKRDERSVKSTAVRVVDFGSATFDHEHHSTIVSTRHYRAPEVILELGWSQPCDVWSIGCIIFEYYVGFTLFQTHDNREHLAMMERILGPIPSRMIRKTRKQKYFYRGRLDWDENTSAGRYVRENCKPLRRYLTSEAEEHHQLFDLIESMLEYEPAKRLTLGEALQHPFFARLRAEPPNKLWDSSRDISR
Sequence of CDK3/Cyclin E (Homo sapiens) (P24864 whole entry, looked up): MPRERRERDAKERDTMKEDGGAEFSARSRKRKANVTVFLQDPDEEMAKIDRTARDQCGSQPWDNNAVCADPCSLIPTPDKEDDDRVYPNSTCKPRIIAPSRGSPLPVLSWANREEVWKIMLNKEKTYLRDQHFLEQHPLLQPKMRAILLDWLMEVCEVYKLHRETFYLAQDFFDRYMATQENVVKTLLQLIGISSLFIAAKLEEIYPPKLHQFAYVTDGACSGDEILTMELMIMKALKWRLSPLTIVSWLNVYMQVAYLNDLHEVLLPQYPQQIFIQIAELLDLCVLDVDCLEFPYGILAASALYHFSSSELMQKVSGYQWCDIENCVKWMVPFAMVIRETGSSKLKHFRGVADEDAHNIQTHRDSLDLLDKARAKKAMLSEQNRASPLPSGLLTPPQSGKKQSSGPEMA
Sequence of CDK3/Cyclin E (Homo sapiens) (Q00526 whole entry, looked up): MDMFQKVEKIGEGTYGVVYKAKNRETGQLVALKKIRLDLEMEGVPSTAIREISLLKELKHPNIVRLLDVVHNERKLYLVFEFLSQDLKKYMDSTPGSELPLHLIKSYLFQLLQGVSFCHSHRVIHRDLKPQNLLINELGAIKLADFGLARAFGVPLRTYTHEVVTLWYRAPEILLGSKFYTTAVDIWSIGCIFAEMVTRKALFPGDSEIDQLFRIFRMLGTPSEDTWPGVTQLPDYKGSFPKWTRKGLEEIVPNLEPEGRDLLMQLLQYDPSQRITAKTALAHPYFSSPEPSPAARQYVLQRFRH
Sequence of Cyclin-dependent kinase 6 (Homo sapiens) (Q00534 whole entry): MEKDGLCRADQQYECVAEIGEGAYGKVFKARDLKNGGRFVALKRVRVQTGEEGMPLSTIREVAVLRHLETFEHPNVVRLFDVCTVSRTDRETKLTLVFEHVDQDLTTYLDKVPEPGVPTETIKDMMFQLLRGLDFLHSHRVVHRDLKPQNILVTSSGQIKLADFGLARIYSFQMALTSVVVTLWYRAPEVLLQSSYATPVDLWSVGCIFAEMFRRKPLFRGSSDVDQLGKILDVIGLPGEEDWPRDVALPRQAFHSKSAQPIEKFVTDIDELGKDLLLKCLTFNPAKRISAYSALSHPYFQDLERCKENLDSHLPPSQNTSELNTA
Sequence of Cyclin-dependent kinase 4 (Homo sapiens) (P11802 whole entry): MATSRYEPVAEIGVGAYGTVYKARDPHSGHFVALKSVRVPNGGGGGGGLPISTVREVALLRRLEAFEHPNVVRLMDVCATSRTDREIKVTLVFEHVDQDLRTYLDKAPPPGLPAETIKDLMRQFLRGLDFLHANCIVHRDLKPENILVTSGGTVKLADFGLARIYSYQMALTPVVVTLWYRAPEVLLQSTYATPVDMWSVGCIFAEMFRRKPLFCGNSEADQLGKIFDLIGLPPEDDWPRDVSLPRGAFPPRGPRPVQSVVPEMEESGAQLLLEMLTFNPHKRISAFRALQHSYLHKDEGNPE
Sequence of Glycogen synthase kinase-3 alpha (Homo sapiens) (P49840 2-483 limits assumed): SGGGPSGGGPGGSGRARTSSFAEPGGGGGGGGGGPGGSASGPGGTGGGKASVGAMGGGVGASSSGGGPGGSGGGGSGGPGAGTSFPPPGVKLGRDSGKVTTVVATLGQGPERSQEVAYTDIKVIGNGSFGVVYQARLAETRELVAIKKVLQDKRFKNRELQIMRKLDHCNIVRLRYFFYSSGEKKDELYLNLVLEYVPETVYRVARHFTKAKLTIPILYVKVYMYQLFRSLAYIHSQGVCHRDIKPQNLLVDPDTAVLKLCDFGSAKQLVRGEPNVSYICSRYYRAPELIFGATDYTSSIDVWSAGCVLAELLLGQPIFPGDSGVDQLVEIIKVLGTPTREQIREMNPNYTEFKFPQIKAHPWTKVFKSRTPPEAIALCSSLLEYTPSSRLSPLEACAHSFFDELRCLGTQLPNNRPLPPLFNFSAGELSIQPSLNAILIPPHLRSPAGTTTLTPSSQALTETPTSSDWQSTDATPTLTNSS

As usually defined, the inhibition is the relative decrease from the control value, in per cent. Take `NS(=O)(=O)c1ccc(N/N=C2\C(=O)Nc3ccc(C(=O)NCCCn4ccnc4)cc32)cc1`: the inhibition in test [1] came to 88.6%; in test [2], 16.6%; in [3], 57.1%; in test [4] it was 33.8%; in [5] it was 72.8%; in test [6], 10%. Also, the inhibition was 57.2% in [7]; 15.6% in test [8]; 66.1% in test [9]; 1.77% in test [10]; 8.02% in test [11]; 7.66% in test [12]. The inhibition in test [13] was determined as 15.9%; in [14], 4.25%; in test [15], 15.6%; in test [16], 4.62%; in test [17], 16.2%; in test [18], 40.6%. The inhibition was determined as 76% in test [19] and 39.7% in test [20].
Take `CCc1nccc2c1nc(-c1nonc1N)n2CC`: the inhibition is -0.63% in [1]; 1.93% in [2]; 2.76% in test [3]; 1.21% in test [4]; 2.65% in [5]; -8.01% in test [6]. Besides, the inhibition was -0.61% in test [7]; 1.1% in [8]; 2.67% in [9]; -0.31% in [10]; 2.23% in test [11]; 2.9% in test [12]. Besides, the inhibition in test [13] was 7.05%; in test [14], 2.47%; in test [15], 6.3%; in test [16], -0.4%; in test [17], 3.18%; in test [18], 0.44%. The inhibition in test [19] is 7.97%; in test [20], 2.74%.
Turning to `COc1ccc2ncn(-c3cc(O[C@H](C)c4ccccc4Cl)c(C(N)=O)s3)c2c1`, the inhibition is -2.98% in test [1]; -2.27% in [2]; -0.19% in test [3]; -3.87% in [4]; -2.17% in test [5]; -3.71% in test [6]. Further, the inhibition in test [7] was -2.1%; in test [8], 0.43%; in test [9] it was 0.2%; in test [10], -2.29%; in [11] it was -2.47%; in test [12], -1.4%. Further, the inhibition in test [13] was 0.78%; in test [14] it was -5.09%; in test [15], -1.96%; in [16], 2.27%; in [17], 2.75%; in test [18] it was -1.42%. Also, the inhibition is 1.7% in test [19] and -1.37% in [20].
Regarding `COc1cc2ncn(-c3cc(OCCc4ccccc4)c(C(N)=O)s3)c2cc1OC`, the inhibition in test [1] was 0.51%; in test [2], 1.86%; in test [3], 1.87%; in test [4], 0.7%; in test [5], 1.45%; in [6] it was -3.45%. Besides, the inhibition amounted to 2.54% in test [7]; 1.3% in test [8]; 2.64% in test [9]; 0.57% in [10]; 3.27% in [11]; 3.14% in [12]. The inhibition in [13] was 3.09%; in test [14], 1.95%; in test [15], 1.81%; in test [16], -0.08%; in test [17], 4.14%; in test [18], 0.82%. Moreover, the inhibition in test [19] is 3.18%; in test [20], 0.44%.
`COc1cc2ncn(-c3cc(OCc4cccs4)c(C(N)=O)s3)c2cc1OC`: the inhibition in test [1] was 2.15%; in test [2] it was -2.57%; in [3], -2.26%; in test [4], -2.83%; in [5], -2.03%; in test [6], -5.45%. Also, the inhibition was -6.37% in [7]; 2.46% in test [8]; 6.46% in test [9]; -1.61% in test [10]; 0.59% in [11]; -2.96% in [12]. Besides, the inhibition in test [13] is -0.93%; in test [14], -3.74%; in [15], -1.79%; in [16], 0.17%; in test [17] it was 4.35%; in test [18] it was 0.28%. In addition, the values for the inhibition in test [19] and in test [20] were 6.22% and 0.55%, respectively.
With `Cc1nnc(-c2ccc(C)c(-c3ccc(C(=O)NCc4ccc(Cl)cc4)cc3)c2)o1`, the inhibition was -2.98% in test [1]; -0.53% in test [2]; 0.24% in test [3]; -2.39% in test [4]; -4.02% in test [5]; -7.02% in test [6]. Further, the inhibition in test [7] was -4.88%; in [8], -0.33%; in test [9] it was 0.92%; in test [10] it was -1.37%; in test [11], -1.79%; in [12] it was 0.32%. The inhibition in [13] is 0.5%; in [14], -2.54%; in test [15], -4.08%; in test [16], 2.1%; in [17], 3.03%; in test [18], 0.36%. Also, the figures for the inhibition in [19] and in test [20] were 9.75% and -0.31%, respectively.
For the compound `COc1ccc2cc(-c3c(-c4ccncc4)nc(-c4ccc(S(C)(=O)=O)cc4C)n3C)ccc2c1`, the inhibition in test [1] is -3.73%; in test [2] it was 3.77%; in test [3] it was 4.56%; in test [4], 0.42%; in test [5], -0.58%; in test [6], 0.01%. Besides, the inhibition is 1.21% in test [7]; 0.85% in test [8]; -1.59% in test [9]; 1.66% in [10]; 2.06% in [11]; 2.19% in [12]. For the same compound, the inhibition in test [13] stood at 7.68%; in [14], 0.76%; in test [15], 2.36%; in test [16], 3.55%; in [17] it was 4.35%; in test [18] it was 2.9%. Moreover, the inhibition came out at 6.04% in test [19] and 2.27% in test [20].
